An excerpt weighted towards active compounds, which were near 3.6% of everything screened.
IkB sig inh: inhibitors of IkB signaling in ABC-DLBCL cells; ABC-DLBCL IkBa-CBG/CBR dual luciferase ratio, 4 h; response scale: scaled: untreated 0%, proteasome inhibitor 100%; Potency, µM (highest dose often 57.1 µM), inactives show at the top dose IkBa stabilization activation; 0.04% of 110,000 active; active = well fitted curve in the direction sought with a large enough effect in the signal ratio, not every such curve was filed as active; inconclusive = small, poorly fitted or top-dose-only effect, or a change in a side signal; the % refers to the signal ratio;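 note: the direction sought is a rising ratio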
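Luminescence ratio of IκBα-fused green versus native red beetle luciferase in OCI-Ly3 cells, 4 h post-doxycycline with compound; red signal alone, scaled from basal (0%) to zero light (-100%), flagged nonspecific or cytotoxic effects.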
HEK293 cAMP ctrl: counter-screen for TSHR agonists: cAMP increase in parental HEK293. parental HEK293 CNG cAMP sensor, membrane potential fluorescence. Potency, µM (doses to about 57.1 µM), without a hit: at the top dose activation, usual class: activators. 2.5% of 73,000 active. AID 938; note: % of control where 0% means no effect; nearly all actives have a fitted effect of over 55% in size
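Parental HEK 293 cells stably expressing a modified CNG channel (no TSHR) report cAMP rise as membrane depolarization. Membrane potential dye with 100 uM RO 20-1724 was loaded for 60 min at room temperature, then compound added for 30 min; fluorescence read at 590 nm.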
ERK AVP block: blocks ERK signaling stimulated by vasopressin; HEK293-V1b, vasopressin-stimulated pERK AlphaScreen; Potency, µM (series often up to 57.5 µM), for inactives: at the highest dose activity, negative = inhibition, usual class: inhibitors; 0.99% of 72,000 active; AID 995; note: % is set by controls: 0 for no effect and ±100 for the full control effect; nearly all actives have a fitted effect of over 55% in size
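qHTS, compounds titrated on V1b-expressing HEK293 cells. Preincubation 30 min at 37C, vasopressin 25 nM for 5 min, lysis 10 min, bead incubation 5 hr at room temperature.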
TSHR agonist: TSH receptor (human) agonism; 0.48% of 73,000 active; HEK293-CNG-TSHR cells (CNG channel as cAMP sensor), membrane potential dye, cAMP; AID 926; P16473; Potency, µM (doses to about 57.1 µM), for inactives: at the top dose activation, most hits filed as activators; active = well fitted activation curve with a large enough effect in the main read-out, with a control signal flat, not every such curve was filed as active; inconclusive = small, poorly fitted or top-dose-only effect, or a change in a side signal; inactive = no such curve, though single readings can be large or run the other way; % of control where 0% means no effect;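 note: the control signal comes from parental cells without the receptor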
Target sequence (P16473 whole entry, looked up): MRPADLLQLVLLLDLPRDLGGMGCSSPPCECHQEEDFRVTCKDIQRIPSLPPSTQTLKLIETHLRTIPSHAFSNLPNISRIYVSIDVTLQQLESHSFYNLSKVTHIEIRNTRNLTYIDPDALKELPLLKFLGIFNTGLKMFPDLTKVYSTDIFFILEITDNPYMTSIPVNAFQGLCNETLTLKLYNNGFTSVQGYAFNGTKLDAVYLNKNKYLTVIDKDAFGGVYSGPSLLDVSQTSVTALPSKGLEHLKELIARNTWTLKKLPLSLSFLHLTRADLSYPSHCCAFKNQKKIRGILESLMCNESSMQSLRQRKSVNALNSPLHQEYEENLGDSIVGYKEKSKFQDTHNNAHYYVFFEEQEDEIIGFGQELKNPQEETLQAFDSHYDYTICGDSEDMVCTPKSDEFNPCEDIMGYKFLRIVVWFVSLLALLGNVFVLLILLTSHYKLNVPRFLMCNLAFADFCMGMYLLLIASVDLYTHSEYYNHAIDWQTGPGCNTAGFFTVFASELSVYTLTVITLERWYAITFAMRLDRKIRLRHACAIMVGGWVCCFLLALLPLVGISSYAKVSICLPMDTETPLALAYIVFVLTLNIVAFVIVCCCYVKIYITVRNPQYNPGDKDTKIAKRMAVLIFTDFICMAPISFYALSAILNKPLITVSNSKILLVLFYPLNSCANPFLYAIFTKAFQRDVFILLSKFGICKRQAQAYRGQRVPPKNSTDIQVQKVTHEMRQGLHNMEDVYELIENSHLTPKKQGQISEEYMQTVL
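HEK 293 cells stably expressing TSHR and a modified CNG channel, with CNG-only parental cells as counterscreen, were preloaded 60 min at room temperature with membrane potential dye containing 100 uM RO 20-1724. Compound exposure was 30 min, and depolarization was read as fluorescence at 590 nm.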
CRE-bla Fsk: alters forskolin-stimulated CRE reporter signaling in CHO cells | CHO CRE-bla reporter (cAMP response element driving beta-lactamase), forskolin EC10, beta-lactamase ratio | AID 662 | 2.5% of 71,000 active | Potency, µM (series often up to 38.2 µM), inactives show at the top dose activity change, negative = inhibition, most hits filed as activators; active = well fitted activation curve with a large enough effect in the signal ratio, with a control signal flat, not every such curve was filed as active; inconclusive = small, poorly fitted or top-dose-only effect, or effect the other way, or a change in a side signal; the % refers to the signal ratio; note: % of control where 0% means no effect
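Modulation of forskolin signalling: compounds in titration series added with EC10 NKH 477 to CHO cells carrying a CRE-driven beta-lactamase reporter, 3 h, 37C. CCF4 FRET ratio (460/530 nm, ex 405 nm) gives %activity and AC50.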
* marks the source's active call; other numbers are inactive results; ? = inconclusive; / = no result given; [ ] = dose if it differs, or a comment. Unless noted, calls come from the whole dose curve; as a rule, active = well fitted curve in the direction sought with a large enough effect; inconclusive = small, poorly fitted or top-dose-only effect, or another doubt; inactive = no such curve, though single readings can be large; an effect the other way counts as inactive or inconclusive. Potency is the fitted concentration of half-maximal effect.

SMILES | IkB sig inh | HEK293 cAMP ctrl | ERK AVP block | TSHR agonist | CRE-bla Fsk
O=C(Nc1cccnc1)c1cnn2c(C(F)F)cc(C3CC3)nc12 | 0% | -4% | ? | 25% | 7.9µM*
CN(C)C=Nc1ncc2c3ccccc3n(Cc3ccccc3)c2c1C#N | -1% | 32µM* | -2% | ? | ?
CC1(C)CC[C@]2(C(=O)O)CC[C@]3(C)C(=CCC4[C@@]5(C)CC[C@H](O)C(C)(C)[C@@H]5CC[C@]43C)C2C1 (stereo partly specified) | / | / | 12% | / | /
COC(=O)[C@@]1(Cc2ccc(F)cc2)[C@H]2c3cc(C(=O)N(C)C)n(Cc4ccccc4)c3C[C@H]2CN1C(=O)c1ccccc1 | / | 10µM* | 17% | ? | -5%
CCOc1ccc2[nH]c(=O)c(CN(Cc3ccc(C)cc3)C(=O)N3CCCC3)cc2c1 | -1% | 32µM* | 15% | ? | 2%
c1ccc2c(CC3NCCN3)cccc2c1 | -1%[11.4 µM] | 5%[11.4 µM] | -5%[11.5 µM] | 7%[11.4 µM] | -16%[7.6 µM]
COc1cccc(CNc2ccc(N3CCCCC3)cc2)c1OC | ? | 9% | 20µM* | -5% | 0%
CC1CN(C(=O)c2cccc(S(=O)(=O)N3CCOCC3)c2)CC(C)O1 (stereo unspecified) | 0% | -2% | -6% | -3% | -4%
O=c1c2sc3ccccc3c2n(Cc2cccc(C(F)(F)F)c2)c(=O)n1-c1ccccc1 | -1% | / | / | / | /
COc1ccc(-c2cc(C(F)(F)F)n3nc(C(=O)N4CCCCC4)cc3n2)cc1 | -3% | ? | -5% | ? | 13µM*
C=CCn1cnc2c(c1=O)c1nc3ccccc3nc1n2/N=C/c1ccccn1 | -3% | -4% | -24% | -10% | 2.5µM*
COc1ccc(-c2cc(CCCC(=O)NCCc3cc(OC)ccc3OC)no2)cc1 | ? | 32µM* | -19% | ? | ?
Fc1ccc(CNc2nc(-c3ccco3)cc(C(F)(F)F)n2)cc1 | ? | ? | 11% | ? | -4%
Cc1c(C)n(C)c2ccc(C(=O)NCc3cccs3)cc12 | ? | 23% | 13µM* | 17% | 8%
O=C(CN1C(=O)CCSc2ccccc21)Nc1cccc(F)c1 | / | 7% | / | 4% | /
COc1ccc(OC)c(NC(=O)CSc2nnc(-c3ccco3)n2-c2ccccc2)c1 | 2% | 26% | -24% | 24% | 2.5µM*
CCc1cc(=O)oc2cc(C)cc(O)c12 | -4% | 6% | 25µM* | -9% | 22%
CN(C)S(=O)(=O)Nc1ccc(C(=O)O)cc1 | 1% | 2% | -22% | 13% | -3%
O=C(CSCc1nc2ccccc2[nH]1)N1CCN(c2ccc(F)cc2)CC1 | ? | 16% | -30% | 26% | -18%
COc1ccc(CNc2nc(-c3ccc(C(=O)N(C)C)cc3)nc3ccccc23)c(OC)c1 | -2%[11.4 µM] | 22% | 0% | 25µM* | 1µM*
O=C(NCc1ccccc1)NC1(C(=O)Nc2ccc3c(c2)OCCO3)CCCCC1 | 6% | 15% | -17% | 2µM* | -2%
C/C=C/Cn1c(SCCCc2ccccc2)nc2c1c(=O)[nH]c(=O)n2C | ? | 24% | / | 84% | ?
CCOC(=O)c1c(NC(=O)c2cccs2)sc2c1CCN(C(=O)OCC)C2 | ? | 12% | 28% | 16% | ?
CC1=C(C(=O)N(C)Cc2ccccc2)C2(CCC(C)CC2)OC1=O (stereo unspecified) | 2% | 6.3µM* | 40% | ? | -7%
CCOC(=O)C1=C(C)NC(=O)NC1c1ccc(C)o1 (stereo unspecified) | -1% | -3% | -17% | -7% | 2%
SMILES | IkB sig inh | HEK293 cAMP ctrl | ERK AVP block | TSHR agonist | CRE-bla Fsk
COc1ccc(C(=O)OCCN2C(=O)c3ccccc3C2=O)cc1OC | 0% | -4% | ? | -3% | ?
Cc1ccc(C(=O)CSc2nc(C)cc(SCc3nnc(-c4ccccc4)o3)n2)cc1 | ? | 7.9µM* | -5% | ? | 2%
Cc1[nH]nc2c1C(c1ccccc1F)CC(=O)N2 (stereo unspecified) | -1% | 15%[2.29 µM] | -18% | 8% | ?
Nc1c(C(=O)c2ccc(F)cc2)sc(Nc2ccccc2F)c1S(=O)(=O)c1ccc(Br)cc1 | 1% | / | / | / | /
CCOc1ccc2nc(N3CCC(C(=O)N4CCN(c5ccccn5)CC4)CC3)sc2c1 | ? | 11% | 20µM* | 8% | 1%
CC1=C(C)C(=O)NC(Nc2nc(C)c3cc(C)cc(C)c3n2)N1 (stereo unspecified) | -1% | 8% | 14% | 5% | 0.79µM*
O=C(c1ccco1)N1CCC2(CC1)CN(Cc1cc(C(F)(F)F)cc(C(F)(F)F)c1)C2 | -1%[11.4 µM] | 16µM* | -22% | ? | 4%
CC(C)(C)N1C(=O)Cc2c1nc(N)c1c(N)nc(N3CCCCC3CO)c(C#N)c21 (stereo unspecified) | ? | -27% | -15% | -16% | 2.5µM*
O=C(c1ccco1)N1CCN(S(=O)(=O)c2ccc(S(=O)(=O)NC3CCCCC3)cc2)CC1 | 1% | 1.6µM* | -9% | ? | 4%
Cc1ccc(NC(=O)Cn2c(=O)ccc3cc(S(=O)(=O)N4CCC(C)CC4)ccc32)cc1Cl | -2% | / | / | / | /
COc1cc(C(=O)Nc2nncs2)cc(OC)c1OC | 8% | -4% | -15% | -1% | ?
